# Rows were chosen to be rich in hits. Some 2.5% of all compounds tested hit in one or more screens of this group.
# LGR2 inh: inhibitors of bursicon-induced LGR2 CRE-luciferase signal, primary screen, cell-based, HEK293, CRE-luciferase reporter, bursicon stimulation; Drosophila bursicon receptor LGR2 (rickets); bursicon-stimulated, 4 h; inhibition, % at 9.99 µM; 380,000 tested, 0.35% active; AID 720647, 2013;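 active = drop in luminescence signal, shown as inhibition above about 50% in the replicate tests, limit read from the data, passing the limit was not always enough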;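 also: agonist challenge used bursicon conditioned medium at about half maximal strength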
# EWS-Fli block: EWS/Fli-driven NR0B1 reporter inhibitors, primary screen, A673 cells, NR0B1 luciferase, luminescence, MLPCN library | viability-normalised | inhibition, % at 12.6 µM | 350,000 tested, 0.67% active | AID 651661, 2012;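 active = mean inhibition of at least 50% after viability correction, with every replicate also passing that limit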;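 also: firefly luciferase signal divided by Alamar Blue viability fluorescence both relative to DMSO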
# EBV LMP1 NFkB: EBV LMP1-driven NF-kappaB luciferase reporter inhibitors, primary screen, cell-based, luminescence, single point; AID 504558, 2011; inhibition, % at 12.5 µM; LMP1-induced NF-kappaB luciferase reporter cells; 350,000 tested, 0.69% active; in the data active = inhibition above about 41%;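 also: 0% = neutral control wells and 100% = reference inhibitor control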
# TWEAK-Fn14 inh: inhibitors of TWEAK-Fn14 signaling, primary screen, luciferase reporter cells, uHTS. 360,000 tested, 2% active. inhibition, % at 10 µM. TWEAK-stimulated Fn14 reporter cells, luciferase luminescence, 8 h. AID 1159606, 2016; in the data active = inhibition above about 50%
# TROY signal inh: inhibitors of TROY-driven NF-kB signaling, primary screen, Q293 LMP1-TROYcd cells, NF-kB luciferase, uHTS; Q293 LMP1-TROYcd NF-kB luciferase reporter, 4 h; inhibition, % at 10 µM; 360,000 tested, 0.98% active; AID 1347056, 2019;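 active = compounds whose plate-normalised and pattern-corrected inhibition of the luciferase reporter signal at the single screening dose is 50% or more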
# * = called active by the depositor; / = not tested or not shown.
SMILES,LGR2 inh,EWS-Fli block,EBV LMP1 NFkB,TWEAK-Fn14 inh,TROY signal inh
COc1ccccc1C(=O)Nc1ccc2c(c1)OC[C@@H](C)N(C)C[C@H](C)[C@@H](OC)CN(C)C2=O,11,-1,/,/,/
CCCNS(=O)(=O)c1ccc(CCC(=O)Nc2cc(Cl)ccc2Oc2ccccc2)cc1,/,/,6,66*,25
CCOC(=O)CCS(=O)(=O)c1nc(-c2ccccc2)cc(C(F)(F)F)n1,/,/,-24,84*,46
Cc1cccc(N2CCN(C(=O)c3cccc(N4CCCC4=O)c3)C(C)C2)c1 (stereo not given),-3,60*,7,19,13
COc1ccc(OCC(=O)N2CCN(c3nnc(-c4ccc(C)cc4)c4ccccc34)CC2)cc1,59*,16,21,-2,59*
CC(C)c1ccc(N=Cc2c(O)c3ccccc3oc2=O)cc1,-17,5,-27,82*,69*
Cc1ccc(C)c(CSc2nc3[nH]ncc3c(=O)[nH]2)c1,6,58*,17,33,20
N#C[C@@H]1[C@@H](c2ccccc2-c2ccc(F)cc2)[C@H](CO)N1C(=O)NC1CCCC1,15,5,/,/,/
C[C@@H]1CN([C@@H](C)CO)C(=O)c2cc(NC(=O)Nc3ccc(C(F)(F)F)cc3)ccc2O[C@H]1CN(C)S(=O)(=O)c1cccs1,1,-7,/,/,/
CCCCOc1ccc(C(=O)Nc2ccc(N3CCN(C(=O)C(C)C)CC3)cc2)cc1,/,/,12,59*,23
FC(F)(F)c1nc2nc(Cl)c(Cl)nc2[nH]1,5,-4,-1,9,4
COc1ccc(N(C)C(=O)c2cc3c(s2)-c2ccc(Cl)cc2S(=O)(=O)C3)c(OC)c1,6,17,11,71*,31
Cc1cccc(OCC(=O)NCCNC(=O)c2ccco2)c1,7,-9,-13,25,-14
C=CCNc1nc(-c2sc(NC(=O)C(C)(C)C)nc2C)c(-n2cc(-c3ccccc3)nn2)s1,36,1,/,58*,16
COc1ccc(CNC(=O)CSc2nnc3c(n2)[nH]c2ccccc23)cc1,-12,-3,2,26,10
C[C@@H]1CN([C@@H](C)CO)C(=O)c2cc(-c3ccccc3F)cnc2O[C@H]1CN(C)C(=O)NC1CCCC1,2,-7,/,/,/
CN(C)CC#Cc1ccc([C@@H]2[C@@H](CO)N3CCCCN(C(=O)Nc4ccc(F)cc4)C[C@H]23)cc1,7,-2,/,/,/
O=C(/C=C/c1cccs1)Nc1scc(-c2ccccc2)c1C(=O)O,/,-68,-1,60*,15
O=C(CSc1nnc2c(n1)[nH]c1ccccc12)N1CCCCC1,-2,-14,-2,65*,12
CC(=O)Nc1cccc(-c2cc(NC(C)=O)c3ncc(-c4ccc(F)cc4)n3c2)c1,8,5,/,100*,91*
C=C(C)Cn1cnc2cc(C)c(C)cc21,3,6,5,86*,-4
Oc1ccc(Br)cc1-c1nc2cnccn2c1NC1CCCC1,/,/,-8,62*,14
CCOc1ccc(C(=O)O/N=C(\N)c2ccccn2)cc1OCC,-43,/,-14,-3,-33
COc1cc(/C=C2\SC(=O)N(Cc3ccc(Cl)cc3)C2=O)cc([N+](=O)[O-])c1O,4,5,0,56*,55*
N#Cc1ccc(NC(=O)Nc2ccc(Oc3ccc(NC(=O)Nc4ccc(C#N)cc4)cc3)cc2)cc1,33,19,15,105*,62*
SMILES,LGR2 inh,EWS-Fli block,EBV LMP1 NFkB,TWEAK-Fn14 inh,TROY signal inh
CCn1c2ccccc2c2cc(/C=N/NC(=O)c3ccccc3C)ccc21,-6,44,87*,13,11
O=C(NCc1cc(F)cc(F)c1)[C@@H]1[C@@H](CO)[C@@H]2Cn3c(cccc3=O)[C@H]1N2C(=O)c1ccccn1,-3,5,/,/,/
CC(C)(C)OC(=O)NCCCCCNC(=O)c1nc[nH]c1C(=O)NCc1ccc(CNC(=O)OC(C)(C)C)cc1,/,28,8,96*,64*
COc1cc(SC)ccc1C(=O)Nc1nc2ccccc2[nH]1,105*,94*,96*,100*,84*
O=C(CSc1nnc2scc(-c3ccccc3)n12)Nc1nsc(-c2ccc(Cl)cc2)n1,/,/,14,54*,28
CCCCn1c(NC(=O)c2ccc(Br)o2)c(S(=O)(=O)c2ccccc2)c2nc3ccccc3nc21,/,/,7,74*,71*
CN1[C@H](C(=O)NCC2CCCCC2)[C@@H](CO)[C@@H]2Cn3c(cccc3=O)[C@@H]21,3,-3,/,/,/
Cc1ccc(C(=O)CSc2nnc3c4ccccc4nc(C(C)(C)C)n23)cc1,13,42,-10,13,52*
Cc1cc(C)n(C2CCCCC2OC(=O)c2ccccc2F)n1 (stereo not given),/,/,42*,-8,-4
C[C@H](CO)N1C[C@H](C)[C@H](CN(C)Cc2cccc(F)c2)Oc2ncc(C#CCc3ccccc3)cc2C1=O,-1,12,/,/,/
O=C(C[C@H]1C=C[C@@H](NC(=O)Nc2ccc(C(F)(F)F)cc2)[C@@H](CO)O1)NCc1cc(F)cc(F)c1,0,-1,/,/,/
CCC(=O)Nc1ccc2oc(-c3cccc(C)c3)nc2c1,/,/,-6,74*,29
O=C(O)c1ccccc1SCc1cn2cc(Cl)ccc2n1,10,-8,1,15,-8
Cc1ccc(/C=C/C(=O)c2c(C)cc(C)[nH]c2=O)cc1,70*,-9,32,86*,37
Cc1cc[n+](CC(=O)c2cc3ccccc3oc2=O)cc1,8,-57,3,40,52*
COc1ccc(S(=O)(=O)N[C@@H]2C=C[C@H](CC(=O)N3CCN(c4ccccc4)CC3)O[C@H]2CO)cc1,-34,4,/,/,/
CS(=O)(=O)c1ccc(C(=O)OCC(=O)NCc2cccs2)cc1[N+](=O)[O-],13,8,-1,92*,24
C[C@@H]1CN([C@@H](C)CO)C(=O)c2cc(C#CC3(O)CCCC3)cnc2O[C@@H]1CN(C)C(=O)C1CCOCC1,2,3,/,/,/
Cc1cccc(/C=N/NC(=O)c2ccccc2OCc2cccc(Br)c2)n1,9,28,30,77*,20
C[C@H](CO)N1C[C@H](C)[C@H](CN(C)S(C)(=O)=O)Oc2ncc(-c3ccccc3)cc2C1=O,-10,0,/,/,/
O=C(c1cccc(F)c1)N1C[C@@H]2[C@H](c3ccccc31)[C@@H](CO)N2C(=O)C1CC1,25,-8,/,/,/
O=C(C[C@@H]1C=C[C@@H](NC(=O)c2ccncc2)[C@H](CO)O1)Nc1ccccc1,16,-7,/,/,/
S=C(Nc1cccnc1)Nc1cccc2cnccc12,13,3,4,28,10
CC1C/C(=C\c2cccnc2)C(=O)/C(=C/c2cccnc2)C1 (stereo not given),85*,/,92*,103*,52*

# High-throughput results deposited in PubChem by several laboratories.
